# Reference: PMC7862700, “An all-to-all approach to the identification of sequence-specific readers for epigenetic DNA modifications on cytosine”
# Experiments:
# Test in all cases: DAPPL (digital affinity profiling via proximity ligation, sequencing); 10 mM Tris-HCl pH 7.5, 50 mM NaCl, 1 mM DTT, 4% glycerol, room temperature, 30 min; GST-TFs on glutathione beads, 16-mer random dsDNA library, 0.1% formaldehyde crosslink after washing; high values mean tight binding
# [1] = target: T1, FEV (Homo sapiens, UniProt Q99581 1-238); conditions: protein: recombinant; tags: N-terminal GST; dsDNA, one strand shown
# T1 sequence: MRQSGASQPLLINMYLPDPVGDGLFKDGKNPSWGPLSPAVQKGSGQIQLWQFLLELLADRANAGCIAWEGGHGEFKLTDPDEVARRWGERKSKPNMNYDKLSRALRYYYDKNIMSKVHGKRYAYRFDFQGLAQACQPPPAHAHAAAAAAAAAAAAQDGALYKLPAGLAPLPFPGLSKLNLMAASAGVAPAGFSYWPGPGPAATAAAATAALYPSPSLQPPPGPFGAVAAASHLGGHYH
# Outline: (§1)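 Sequencing on an Illumina NextSeq500 followed washing, crosslinking with 0.1% formaldehyde, proximity ligation (BsaI/T4 ligase, 1 h, 37 °C) and PCR amplification of pools that had been incubated for 30 min at room temperature with 200 nmole of a random double-stranded 16-mer DNA library in Tris/NaCl/DTT/glycerol buffer. Each pool held DNA-barcoded human transcription factors, expressed in yeast as GST fusions and captured on glutathione beads, plus a tag-only sample. Binding signal is a hexamer's read frequency for a factor divided by its frequency in the tag-only sample.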
# [2] = target: ETV5 (Homo sapiens, UniProt P41161 1-510); conditions: protein: recombinant; tags: N-terminal GST; dsDNA, one strand shown
# Outline: as §1
# [3] = target: HSF1 (Homo sapiens, UniProt Q00613 1-529); conditions: protein: recombinant; tags: N-terminal GST; chain copies: 3; dsDNA, one strand shown
# Outline: as §1
# [4] = target: T2, SPIC (Homo sapiens, UniProt Q8N5J4 1-248); conditions: protein: recombinant; tags: N-terminal GST; dsDNA, one strand shown
# T2 sequence: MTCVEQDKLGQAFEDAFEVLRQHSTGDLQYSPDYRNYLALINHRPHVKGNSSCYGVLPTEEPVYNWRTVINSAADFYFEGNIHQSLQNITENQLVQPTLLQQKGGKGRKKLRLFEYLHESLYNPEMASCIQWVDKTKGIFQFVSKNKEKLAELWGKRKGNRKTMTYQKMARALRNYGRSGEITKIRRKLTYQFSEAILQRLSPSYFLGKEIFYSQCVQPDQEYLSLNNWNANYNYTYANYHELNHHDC
# Outline: as §1
# [5] = target: ELF4 (Homo sapiens, UniProt Q99607 1-663); conditions: protein: recombinant; tags: N-terminal GST; dsDNA, one strand shown
# Outline: as §1
# [6] = target: T3, ELK4 (Homo sapiens, UniProt P28324-2 1-405); conditions: protein: recombinant; tags: N-terminal GST; dsDNA, one strand shown
# T3 sequence: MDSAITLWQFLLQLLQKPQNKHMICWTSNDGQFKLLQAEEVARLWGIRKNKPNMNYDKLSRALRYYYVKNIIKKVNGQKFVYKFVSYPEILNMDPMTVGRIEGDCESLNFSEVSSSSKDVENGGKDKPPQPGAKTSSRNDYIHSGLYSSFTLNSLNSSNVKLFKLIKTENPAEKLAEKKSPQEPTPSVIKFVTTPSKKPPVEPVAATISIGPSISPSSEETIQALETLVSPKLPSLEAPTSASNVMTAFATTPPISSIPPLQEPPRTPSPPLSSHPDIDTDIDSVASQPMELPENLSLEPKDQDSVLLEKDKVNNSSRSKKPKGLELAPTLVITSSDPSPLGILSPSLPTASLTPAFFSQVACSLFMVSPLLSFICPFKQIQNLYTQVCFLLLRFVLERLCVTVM
# Outline: as §1
# [7] = target: T4, ETV2 (Homo sapiens, UniProt O00321 1-342); conditions: protein: recombinant; tags: N-terminal GST; dsDNA, one strand shown
# T4 sequence: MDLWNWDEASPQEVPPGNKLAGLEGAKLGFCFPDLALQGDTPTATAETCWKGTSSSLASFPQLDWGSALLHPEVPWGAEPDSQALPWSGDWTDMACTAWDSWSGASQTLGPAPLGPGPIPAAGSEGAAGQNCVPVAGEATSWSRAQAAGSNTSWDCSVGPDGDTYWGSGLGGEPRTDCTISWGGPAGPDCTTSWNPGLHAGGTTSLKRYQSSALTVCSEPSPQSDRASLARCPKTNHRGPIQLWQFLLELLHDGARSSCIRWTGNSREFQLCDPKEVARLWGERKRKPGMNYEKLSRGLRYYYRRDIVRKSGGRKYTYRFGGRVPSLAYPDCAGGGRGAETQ
# Outline: as §1
# [8] = target: T5, ELF3 (Homo sapiens, UniProt P78545 1-371); conditions: protein: recombinant; tags: N-terminal GST; dsDNA, one strand shown
# T5 sequence: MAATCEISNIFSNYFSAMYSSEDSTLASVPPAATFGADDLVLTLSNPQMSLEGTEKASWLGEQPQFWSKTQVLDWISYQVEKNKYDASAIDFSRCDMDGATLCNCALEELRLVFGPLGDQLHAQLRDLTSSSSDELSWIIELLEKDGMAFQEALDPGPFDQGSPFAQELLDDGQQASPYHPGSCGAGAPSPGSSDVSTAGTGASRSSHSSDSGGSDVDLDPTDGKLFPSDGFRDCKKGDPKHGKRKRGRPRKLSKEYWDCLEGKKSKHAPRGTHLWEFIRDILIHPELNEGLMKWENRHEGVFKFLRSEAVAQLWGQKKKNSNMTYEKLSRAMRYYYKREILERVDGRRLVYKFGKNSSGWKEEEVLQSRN
# Outline: as §1
# [9] = target: ETV1 (Homo sapiens, UniProt P50549 1-477); conditions: protein: recombinant; tags: N-terminal GST; dsDNA, one strand shown
# Outline: as §1
# [10] = target: T6, ERF (Homo sapiens, UniProt P50548 1-548); conditions: protein: recombinant; tags: N-terminal GST; dsDNA, one strand shown
# T6 sequence: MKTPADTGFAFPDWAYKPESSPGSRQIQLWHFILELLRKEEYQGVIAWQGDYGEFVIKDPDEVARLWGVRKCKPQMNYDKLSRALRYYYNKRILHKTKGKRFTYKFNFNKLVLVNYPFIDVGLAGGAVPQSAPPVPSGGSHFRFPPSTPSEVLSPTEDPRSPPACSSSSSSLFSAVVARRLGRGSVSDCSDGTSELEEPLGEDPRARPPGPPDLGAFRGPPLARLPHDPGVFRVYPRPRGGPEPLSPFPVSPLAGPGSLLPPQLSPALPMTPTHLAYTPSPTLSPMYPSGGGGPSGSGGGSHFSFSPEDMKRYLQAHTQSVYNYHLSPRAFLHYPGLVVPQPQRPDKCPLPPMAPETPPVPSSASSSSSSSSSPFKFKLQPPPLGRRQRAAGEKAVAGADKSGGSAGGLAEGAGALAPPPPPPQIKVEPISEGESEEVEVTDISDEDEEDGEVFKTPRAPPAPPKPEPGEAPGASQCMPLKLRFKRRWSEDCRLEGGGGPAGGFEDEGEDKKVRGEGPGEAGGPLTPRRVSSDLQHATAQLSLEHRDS
# Outline: as §1
# [11] = target: T7, ETV3L (Homo sapiens, UniProt Q6ZN32 1-361); conditions: protein: recombinant; tags: N-terminal GST; dsDNA, one strand shown
# T7 sequence: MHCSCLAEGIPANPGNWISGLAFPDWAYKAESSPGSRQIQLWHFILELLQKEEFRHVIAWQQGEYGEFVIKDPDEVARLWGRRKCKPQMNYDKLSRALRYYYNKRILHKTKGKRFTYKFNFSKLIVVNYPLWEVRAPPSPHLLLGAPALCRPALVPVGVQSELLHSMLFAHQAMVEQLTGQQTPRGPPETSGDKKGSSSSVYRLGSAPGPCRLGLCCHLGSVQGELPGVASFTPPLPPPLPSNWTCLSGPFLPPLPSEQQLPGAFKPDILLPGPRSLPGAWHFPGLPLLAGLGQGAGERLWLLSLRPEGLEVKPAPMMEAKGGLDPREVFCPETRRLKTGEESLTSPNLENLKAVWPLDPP
# Outline: as §1
# [12] = target: T8, ETS2 (Homo sapiens, UniProt P15036 1-469); conditions: protein: recombinant; tags: N-terminal GST; dsDNA, one strand shown
# T8 sequence: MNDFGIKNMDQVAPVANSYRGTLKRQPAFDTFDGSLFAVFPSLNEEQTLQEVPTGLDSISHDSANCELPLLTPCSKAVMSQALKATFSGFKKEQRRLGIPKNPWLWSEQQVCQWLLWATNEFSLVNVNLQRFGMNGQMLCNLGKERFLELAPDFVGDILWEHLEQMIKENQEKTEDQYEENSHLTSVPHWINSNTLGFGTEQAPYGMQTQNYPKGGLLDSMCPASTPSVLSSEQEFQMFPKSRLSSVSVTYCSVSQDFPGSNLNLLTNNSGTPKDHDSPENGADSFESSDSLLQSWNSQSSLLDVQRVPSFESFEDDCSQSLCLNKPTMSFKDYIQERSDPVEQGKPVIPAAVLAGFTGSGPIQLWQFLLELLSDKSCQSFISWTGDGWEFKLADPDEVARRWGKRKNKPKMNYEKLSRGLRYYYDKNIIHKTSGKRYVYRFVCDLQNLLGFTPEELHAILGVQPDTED
# Outline: as §1
# [13] = target: T9, SPDEF (Homo sapiens, UniProt O95238 1-335); conditions: protein: recombinant; tags: N-terminal GST; dsDNA, one strand shown
# T9 sequence: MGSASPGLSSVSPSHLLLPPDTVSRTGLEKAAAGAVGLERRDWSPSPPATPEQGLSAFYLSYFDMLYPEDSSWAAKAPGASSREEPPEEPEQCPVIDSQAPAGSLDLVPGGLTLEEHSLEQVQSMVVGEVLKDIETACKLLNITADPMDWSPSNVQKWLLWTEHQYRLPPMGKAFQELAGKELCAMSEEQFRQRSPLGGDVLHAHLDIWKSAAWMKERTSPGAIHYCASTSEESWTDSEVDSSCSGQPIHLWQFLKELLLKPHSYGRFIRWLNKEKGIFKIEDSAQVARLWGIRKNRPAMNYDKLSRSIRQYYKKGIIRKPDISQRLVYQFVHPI
# Outline: as §1
# [14] = target: T10, ETV7 (Homo sapiens, UniProt Q9Y603 1-341); conditions: protein: recombinant; tags: N-terminal GST; dsDNA, one strand shown
# T10 sequence: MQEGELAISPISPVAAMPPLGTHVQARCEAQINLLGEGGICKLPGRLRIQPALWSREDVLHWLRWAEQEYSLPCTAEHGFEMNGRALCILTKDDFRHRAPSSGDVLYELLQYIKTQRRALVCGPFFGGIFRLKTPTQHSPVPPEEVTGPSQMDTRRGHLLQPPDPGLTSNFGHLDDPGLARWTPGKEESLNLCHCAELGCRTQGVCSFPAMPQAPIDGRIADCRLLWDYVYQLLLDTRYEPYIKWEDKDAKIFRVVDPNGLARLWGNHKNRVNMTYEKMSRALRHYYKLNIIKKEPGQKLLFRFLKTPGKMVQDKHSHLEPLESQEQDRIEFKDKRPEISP
# Outline: as §1
# [15] = target: T11, ELF5 (Homo sapiens, UniProt Q9UKW6-2 1-255); conditions: protein: recombinant; tags: N-terminal GST; dsDNA, one strand shown
# T11 sequence: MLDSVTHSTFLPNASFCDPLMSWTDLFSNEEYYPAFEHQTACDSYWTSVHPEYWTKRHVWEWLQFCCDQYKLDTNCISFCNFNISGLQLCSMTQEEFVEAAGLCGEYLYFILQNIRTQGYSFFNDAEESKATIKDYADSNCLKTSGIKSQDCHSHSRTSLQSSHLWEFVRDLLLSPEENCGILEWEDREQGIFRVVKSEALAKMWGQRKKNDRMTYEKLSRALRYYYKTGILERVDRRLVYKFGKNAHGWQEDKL
# Outline: as §1
# [16] = target: T12, ETV3 (Homo sapiens, UniProt P41162-2 1-143); conditions: protein: recombinant; tags: N-terminal GST; dsDNA, one strand shown
# T12 sequence: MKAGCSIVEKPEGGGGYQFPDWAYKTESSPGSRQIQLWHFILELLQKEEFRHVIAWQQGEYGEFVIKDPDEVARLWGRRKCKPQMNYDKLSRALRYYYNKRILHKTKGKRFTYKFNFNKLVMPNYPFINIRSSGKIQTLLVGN
# Outline: as §1
# [17] = target: ETV6 (Homo sapiens, UniProt P41212 1-452); conditions: protein: recombinant; tags: N-terminal GST; dsDNA, one strand shown
# Outline: as §1
# Chain of ELF4 (Q99607 whole entry): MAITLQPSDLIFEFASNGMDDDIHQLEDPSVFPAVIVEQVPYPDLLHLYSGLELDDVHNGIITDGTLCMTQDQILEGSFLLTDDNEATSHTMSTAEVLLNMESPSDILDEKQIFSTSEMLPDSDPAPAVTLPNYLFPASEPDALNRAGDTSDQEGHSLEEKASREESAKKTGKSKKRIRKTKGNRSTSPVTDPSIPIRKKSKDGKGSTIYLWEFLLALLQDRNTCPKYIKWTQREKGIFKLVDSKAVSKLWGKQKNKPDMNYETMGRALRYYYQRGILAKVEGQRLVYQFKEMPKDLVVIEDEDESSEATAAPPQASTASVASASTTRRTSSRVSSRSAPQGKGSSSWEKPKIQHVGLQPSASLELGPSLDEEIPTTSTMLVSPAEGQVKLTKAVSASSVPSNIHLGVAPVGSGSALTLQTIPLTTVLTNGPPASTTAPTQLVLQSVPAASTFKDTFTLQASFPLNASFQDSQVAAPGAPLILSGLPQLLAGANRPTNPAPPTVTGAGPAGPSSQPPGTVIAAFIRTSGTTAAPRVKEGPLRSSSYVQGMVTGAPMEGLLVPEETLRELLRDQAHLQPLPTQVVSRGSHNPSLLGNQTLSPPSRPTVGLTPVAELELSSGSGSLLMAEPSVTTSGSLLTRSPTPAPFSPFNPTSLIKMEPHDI
# Chain of HSF1 (Q00613 whole entry): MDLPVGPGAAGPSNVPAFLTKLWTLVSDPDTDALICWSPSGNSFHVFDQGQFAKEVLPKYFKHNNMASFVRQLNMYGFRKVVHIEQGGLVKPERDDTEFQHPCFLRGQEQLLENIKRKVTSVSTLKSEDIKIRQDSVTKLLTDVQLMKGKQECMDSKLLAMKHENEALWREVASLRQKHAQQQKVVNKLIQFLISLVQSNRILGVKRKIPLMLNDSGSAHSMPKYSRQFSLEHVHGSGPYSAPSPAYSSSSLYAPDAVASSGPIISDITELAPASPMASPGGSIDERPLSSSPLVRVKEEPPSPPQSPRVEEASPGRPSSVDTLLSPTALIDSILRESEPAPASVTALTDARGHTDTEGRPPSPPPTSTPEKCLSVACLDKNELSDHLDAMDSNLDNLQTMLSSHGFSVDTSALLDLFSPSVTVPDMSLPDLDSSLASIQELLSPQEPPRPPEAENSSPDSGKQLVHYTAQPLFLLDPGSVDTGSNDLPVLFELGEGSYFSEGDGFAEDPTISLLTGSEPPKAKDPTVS
# Chain of ETV6 (P41212 whole entry): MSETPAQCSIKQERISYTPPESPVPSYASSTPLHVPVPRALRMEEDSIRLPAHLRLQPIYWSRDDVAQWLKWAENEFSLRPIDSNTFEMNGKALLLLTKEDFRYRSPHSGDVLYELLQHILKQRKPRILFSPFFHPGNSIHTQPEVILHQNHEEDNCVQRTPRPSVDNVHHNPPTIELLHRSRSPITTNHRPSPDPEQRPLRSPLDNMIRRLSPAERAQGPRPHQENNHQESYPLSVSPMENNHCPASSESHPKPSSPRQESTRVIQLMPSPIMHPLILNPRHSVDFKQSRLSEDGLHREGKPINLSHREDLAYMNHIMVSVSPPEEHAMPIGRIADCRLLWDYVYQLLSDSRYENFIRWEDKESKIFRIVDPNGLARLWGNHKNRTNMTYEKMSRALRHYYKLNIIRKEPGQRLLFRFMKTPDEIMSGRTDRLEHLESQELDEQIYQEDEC
# Chain of ETV1 (P50549 whole entry): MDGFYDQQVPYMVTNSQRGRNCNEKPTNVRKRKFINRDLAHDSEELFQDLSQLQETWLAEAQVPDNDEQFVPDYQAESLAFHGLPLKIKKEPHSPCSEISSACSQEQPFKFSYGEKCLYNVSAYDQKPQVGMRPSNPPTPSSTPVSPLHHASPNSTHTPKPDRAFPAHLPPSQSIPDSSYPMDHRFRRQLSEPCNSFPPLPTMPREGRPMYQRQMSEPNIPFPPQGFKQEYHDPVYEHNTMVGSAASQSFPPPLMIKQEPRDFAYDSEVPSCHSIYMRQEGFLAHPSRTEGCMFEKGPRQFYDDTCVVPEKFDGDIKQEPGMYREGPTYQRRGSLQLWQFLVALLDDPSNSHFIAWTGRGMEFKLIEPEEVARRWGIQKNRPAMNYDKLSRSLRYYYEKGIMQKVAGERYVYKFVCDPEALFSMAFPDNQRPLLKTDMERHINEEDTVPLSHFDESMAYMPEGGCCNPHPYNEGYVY
# Chain of ETV5 (P41161 whole entry): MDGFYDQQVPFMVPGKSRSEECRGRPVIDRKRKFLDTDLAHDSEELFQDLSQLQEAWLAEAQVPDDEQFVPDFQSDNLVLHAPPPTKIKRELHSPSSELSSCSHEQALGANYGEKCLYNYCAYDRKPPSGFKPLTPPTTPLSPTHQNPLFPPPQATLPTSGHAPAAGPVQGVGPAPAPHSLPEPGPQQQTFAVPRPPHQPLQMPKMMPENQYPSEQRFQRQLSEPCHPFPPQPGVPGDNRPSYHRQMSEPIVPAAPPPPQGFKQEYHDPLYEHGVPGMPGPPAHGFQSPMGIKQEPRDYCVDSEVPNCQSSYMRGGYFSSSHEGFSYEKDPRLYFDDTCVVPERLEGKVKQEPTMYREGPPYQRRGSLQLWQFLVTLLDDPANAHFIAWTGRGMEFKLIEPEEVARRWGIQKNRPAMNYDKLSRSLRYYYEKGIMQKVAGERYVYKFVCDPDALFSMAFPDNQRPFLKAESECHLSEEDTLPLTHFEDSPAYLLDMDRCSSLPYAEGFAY
sequence,measurement,setting,value
ACTGGC,binding signal,[1],"1.11 fold enrichment (6-mer frequency, TF over GST control)"
same,binding signal,[2],"1.11 fold enrichment (6-mer frequency, TF over GST control)"
same,binding signal,[3],"1.07 fold enrichment (6-mer frequency, TF over GST control)"
same,binding signal,[4],"1.28 fold enrichment (6-mer frequency, TF over GST control)"
same,binding signal,[5],"1.16 fold enrichment (6-mer frequency, TF over GST control)"
same,binding signal,[6],"1.25 fold enrichment (6-mer frequency, TF over GST control)"
same,binding signal,[7],"1.11 fold enrichment (6-mer frequency, TF over GST control)"
same,binding signal,[8],"1.1 fold enrichment (6-mer frequency, TF over GST control)"
same,binding signal,[9],"1.11 fold enrichment (6-mer frequency, TF over GST control)"
same,binding signal,[10],"1.18 fold enrichment (6-mer frequency, TF over GST control)"
same,binding signal,[11],"1.18 fold enrichment (6-mer frequency, TF over GST control)"
same,binding signal,[12],"1.11 fold enrichment (6-mer frequency, TF over GST control)"
same,binding signal,[13],"1.04 fold enrichment (6-mer frequency, TF over GST control)"
same,binding signal,[14],"1.21 fold enrichment (6-mer frequency, TF over GST control)"
same,binding signal,[15],"1.04 fold enrichment (6-mer frequency, TF over GST control)"
same,binding signal,[16],"1.07 fold enrichment (6-mer frequency, TF over GST control)"
same,binding signal,[17],"1.15 fold enrichment (6-mer frequency, TF over GST control)"
